# ± gives the standard deviation.
# Test system: MILI (PIWIL2) piRISC loaded with piRNA #1 (26 nt)
# Assay: pre-steady-state target cleavage rate (min^-1); guide: piRNA #1 5'p-UGAGGUAGUAGGUUGUAUAGUAUCCA; higher = faster piRNA-guided slicing of the target
# Conditions: auxiliary factor: 500 nM mouse GTSF1
# Outline: (§1)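 In Cleave-'n-Seq, a transcribed, DNA-blocked target RNA library (0.1 nM) was combined with 1 nM active affinity-purified piRISC bearing one synthetic guide, with or without 500 nM GTSF1 partner protein. Reactions ran in HEPES–potassium acetate buffer at 33 °C for 0–8 or 0–960 min. Uncleaved targets were sequenced and normalised to depth and to weakly complementary targets, three trials were pooled, and k3 was capped at 0.0001 min^-1. The pre-steady-state cleavage rate was obtained by fitting a burst-and-steady-state model.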
row,Sequence,pre-steady-state target cleavage rate
1,GGAGAGGAUACUAUACAAGCUACUAGCUCA,0.0601 ± 0.013
2,GGAGUGGAUACAUAUACAACCUACUACCUCA,0.114 ± 0.011
3,GGAGUGGAUACUAUACAACCUACAUCCUCA,0.00356 ± 0.0016
4,GGAGAGGAUACAUACAACCUACUACCUCA,0.137 ± 0.016
5,GGAGACCUAUGGAUACAACCUACUACCUCA,0.0189 ± 0.0046
6,GGAGUGGAUACUAUACUACCUACUACCUGA,0.104 ± 0.013
7,GGAGAGGUUACUAUACAACCUACUACGUCA,0.011 ± 0.0037
8,GGAGAGGAUACUAUACAACCUACUACCUCU [g2:g25:cont:t1U],0.238 ± 0.025
9,GGAGUGGAUUCUAUACUACCUACUACCUCA,0.155 ± 0.0078
10,GGAGACCUAACUAUACAACCUAGUUCCUCA,0.00721 ± 0.0051
11,GGAGACCAUACUAUACACCCUACUACCUCA,0.0841 ± 0.016
12,GGAGACCUUACUCUACAACCUACUACCUCA,0.202 ± 0.02
13,GGAGUGGAUACUAUACAACCUACUACCUCA [g2:g26:cont:t1A],0.2 ± 0.011
14,GGAGACCAUACUAUACAACCUACUACCUCC [g2:g23:cont:t1C],0.187 ± 0.017
15,GGAGAGCAUACUAUACAACCUACUACCUGA,0.112 ± 0.017
16,GGAGACCUAUCUCUACAACCUACUACCUCA,0.0688 ± 0.0068
17,GGAGACGAUACUAUACAACCUACUUGCUCA,0.155 ± 0.052
18,GGAGACCAUACUAUACAACCUACUACCUGA,0.155 ± 0.023
19,GGAGUGCAUAGUAUACAACCUACUACCUCA,0.125 ± 0.011
20,GGAGAGGAUACUAUACAACCAACUACGUCA,0.00609 ± 0.0018

row,Sequence,pre-steady-state target cleavage rate
1,GGAGACCUAACUAUACAAGCUACUACCUGA,0.235 ± 0.043
2,GGAGUAGAUACUAUACAACCUACUACCUCA,0.186 ± 0.0093
3,GGAGACCUAUCUAUACAACCUACUACCUUCA,0.139 ± 0.017
4,GGAGACCAUCACUAUACAACCUACUACCUCA,0.147 ± 0.021
5,GGAGAGGAUACUAUACACCCUACUACCUCA,0.122 ± 0.015
6,GGAGAGGUUACUAUACAACCUACAACCUCA,0.0663 ± 0.015
7,GGAGACCAUACAUUACAACCUACUACCUCA,0.0869 ± 0.014
8,GGAGUGGUUACAAUACAACCUACUACCUCA,0.172 ± 0.011
9,GGAGUGGAUACUAUACAACCUACUACCUUCA,0.128 ± 0.01
10,GGAGACCAUACUAUGCAACCUACUACCUCA,0.174 ± 0.019
11,GGAGAGGAUACUAUACAAACUACUACCUCA,0.134 ± 0.013
12,GGAGACGAUACAAUACAACCUACAACCUCA,0.152 ± 0.018
13,GGAGUGGAUACUUACAACCUACUACCUCA,0.141 ± 0.012
14,GGAGACCUUACUAUUACAACCUACUACCUCA,0.117 ± 0.01
15,GGAGACCAUACUAUACAACCUACUACCUCCA,0.137 ± 0.018
16,GGAGACGUUACUAUACAAGCUACUACCUCA,0.216 ± 0.017
17,GGAGACCUAACUAAACAACCUACUACCUCA,0.0743 ± 0.017
18,GGAGACCUUACUAUACAACCUACUAUCUCA,0.0879 ± 0.0097
19,GGAGACGAUACUUUACAACCUACUACGUCA,0.0766 ± 0.011
20,GGAGACCUUACUAUGCAACCUACUACCUCA,0.158 ± 0.011

# Test system: EfPiwi piRISC loaded with piRNA #1 (26 nt)
# Assay: pre-steady-state target cleavage rate (min^-1); auxiliary factor: 500 nM Ephydatia muelleri Gtsf1; guide: piRNA #1 5'p-UGAGGUAGUAGGUUGUAUAGUAUCCA; MIWI and MILI are mouse PIWI proteins and EfPiwi is from a freshwater sponge; tags in brackets are library labels; higher = faster piRNA-guided slicing of the target
# Conditions: not given
# Outline: as §1
row,Sequence,pre-steady-state target cleavage rate
1,GGAGAGGAUACUAUACAAGCUACUAGCUCA,0.00266 ± 0.0018
2,GGAGUGGAUACAUAUACAACCUACUACCUCA,0.0717 ± 0.027
3,GGAGUGGAUACUAUACAACCUACAUCCUCA,0.00282 ± 0.0012
4,GGAGAGGAUACAUACAACCUACUACCUCA,0.0103 ± 0.005
5,GGAGACCUAUGGAUACAACCUACUACCUCA,0.00946 ± 0.005
6,GGAGUGGAUACUAUACUACCUACUACCUGA,0.00352 ± 0.0018
7,GGAGAGGUUACUAUACAACCUACUACGUCA,0.00435 ± 0.0016
8,GGAGAGGAUACUAUACAACCUACUACCUCU [g2:g25:cont:t1U],1.56 ± 0.47
9,GGAGUGGAUUCUAUACUACCUACUACCUCA,0.00505 ± 0.0034
10,GGAGACCUAACUAUACAACCUAGUUCCUCA,0.00297 ± 0.0025
11,GGAGACCAUACUAUACACCCUACUACCUCA,0.00656 ± 0.0021
12,GGAGACCUUACUCUACAACCUACUACCUCA,0.0532 ± 0.019
13,GGAGUGGAUACUAUACAACCUACUACCUCA [g2:g26:cont:t1A],0.176 ± 0.056
14,GGAGACCAUACUAUACAACCUACUACCUCC [g2:g23:cont:t1C],0.0109 ± 0.0042
15,GGAGAGCAUACUAUACAACCUACUACCUGA,0.00603 ± 0.0027
16,GGAGACCUAUCUCUACAACCUACUACCUCA,0.00937 ± 0.0045
17,GGAGACGAUACUAUACAACCUACUUGCUCA,0.00371 ± 0.0014
18,GGAGACCAUACUAUACAACCUACUACCUGA,0.00567 ± 0.0018
19,GGAGUGCAUAGUAUACAACCUACUACCUCA,0.0131 ± 0.0064
20,GGAGAGGAUACUAUACAACCAACUACGUCA,0.00338 ± 0.0016

row,Sequence,pre-steady-state target cleavage rate
1,GGAGACCUAACUAUACAAGCUACUACCUGA,0.00345 ± 0.003
2,GGAGUAGAUACUAUACAACCUACUACCUCA,0.158 ± 0.057
3,GGAGACCUAUCUAUACAACCUACUACCUUCA,0.0604 ± 0.023
4,GGAGACCAUCACUAUACAACCUACUACCUCA,0.0254 ± 0.012
5,GGAGAGGAUACUAUACACCCUACUACCUCA,0.0114 ± 0.0053
6,GGAGAGGUUACUAUACAACCUACAACCUCA,0.00313 ± 0.0018
7,GGAGACCAUACAUUACAACCUACUACCUCA,0.0108 ± 0.0045
8,GGAGUGGUUACAAUACAACCUACUACCUCA,0.00789 ± 0.0035
9,GGAGUGGAUACUAUACAACCUACUACCUUCA,0.168 ± 0.061
10,GGAGACCAUACUAUGCAACCUACUACCUCA,0.0164 ± 0.0068
11,GGAGAGGAUACUAUACAAACUACUACCUCA,0.00673 ± 0.0029
12,GGAGACGAUACAAUACAACCUACAACCUCA,0.00274 ± 0.0027
13,GGAGUGGAUACUUACAACCUACUACCUCA,0.0233 ± 0.011
14,GGAGACCUUACUAUUACAACCUACUACCUCA,0.00484 ± 0.0035
15,GGAGACCAUACUAUACAACCUACUACCUCCA,0.0119 ± 0.0039
16,GGAGACGUUACUAUACAAGCUACUACCUCA,0.00435 ± 0.002
17,GGAGACCUAACUAAACAACCUACUACCUCA,0.00631 ± 0.0031
18,GGAGACCUUACUAUACAACCUACUAUCUCA,0.00831 ± 0.0039
19,GGAGACGAUACUUUACAACCUACUACGUCA,0.00279 ± 0.0019
20,GGAGACCUUACUAUGCAACCUACUACCUCA,0.0061 ± 0.0032
